Here are results for 58 compounds from ChEMBL document CHEMBL4513216, “Probing the Open Global Health Chemical Diversity Library for Multistage-Active Starting Points for Next-Generation Antimalarials” (ACS Infect Dis, 2020).

The whole screen tested about 69,000 compounds, of which about 8,600 (12%) showed an effect of 50% or more. For the sample, strong results were picked, then their nearest neighbours and some compounds at random.

The subject of this test is Plasmodium berghei. Description: Screen against P. berghei liver stage (PbLuc), transformed with Luciferase, at 10uM. It counts as functional, HepG2. The following applies: tested at 10 uM.
Consider `CS(=O)(=O)N1CCN(C(=O)c2cnn3c2OCCC3)CC1`, for which the INHIBITION is on record as 31.6%. Then `CC(NCCCC#N)c1ccc(S(C)(=O)=O)c(F)c1` (stereo not drawn), with 19.1%. For `CCn1c(C2CCCNC2)nn(CCn2cncn2)c1=O` (stereo not drawn), the INHIBITION is -7.13%. As for `O=C(CCn1cccc1)NCc1ccc(CN2CCCCCC2)o1`, the INHIBITION was 37.4%. Then `CCOc1ccc2c(c1)C=C(C(=O)NC(C)Cn1cccn1)CO2` (stereo not drawn), with 2.91%; and `CCCOc1ccc2c(c1)OCC(C(=O)NC(C)Cn1ccnc1)=C2` (stereo not drawn), with 51%; and `CCCOc1ccc2c(c1)OCC(C(=O)NC(C)Cn1cccn1)=C2` (stereo not drawn), with 30.9%. Then `CCOCC1CN(S(=O)(=O)N(C)C)Cc2cnn(CC)c21` (stereo not drawn), with 29%; and `Cc1cc(NC(=O)CN2CCC(N(C)Cc3ncc(C)o3)C2)n(C)n1` (stereo not drawn), with -29.9%. In the case of `Cc1cnn(CCNCc2ccc(OCc3cscn3)cc2)c1` it was 85.1%.

As to `Cc1ccc(OCc2nc(CNCCn3cccn3)cs2)cc1`, the INHIBITION is reported as -24.1%.

With `c1ccc(OCc2nc(CNCCn3cccn3)cs2)cc1`, the INHIBITION amounted to 1.95%.

For `Cc1nc(COc2ccc(CNCCn3cccn3)cc2)cs1`, the INHIBITION was 88.5%. With `c1ccc(OCCCNCCn2cccn2)cc1`, the INHIBITION is reported as 38.7%. In the case of `Cc1cnn(CCNCc2ccc(OCc3noc(C)n3)cc2)c1` it was 66.3%; in that of `Cc1cnn(CC(C)NCc2ccc(OCc3noc(C)n3)cc2)c1` (stereo not drawn), -79.3%.

For the compound `Cc1cnn(CCNCc2ccc(OCc3csc(C)n3)cc2)c1`, the INHIBITION was -37.9%. On to `COc1ccc(OCCCNCCn2cccn2)cc1`, for which the INHIBITION is 64.7%. In the case of `Cc1cnn(CCNCc2ccc(OCc3ccccn3)cc2)c1` it was 34.6%; in that of `COc1ccc(OCCNCCn2cccn2)cc1`, 0.932%. As to `Cc1cnn(CCNCc2nc(COc3ccc(F)cc3)no2)c1`, the INHIBITION is 19.3%.

Turning to `O=C(CN1CCOC(Cn2cncn2)C1)NCc1cccs1` (stereo not drawn), the INHIBITION is 34.05%.

`N#Cc1cccnc1N1CCN(C(=O)c2cccs2)CC1`: the INHIBITION amounted to 9.16%.

Turning to `COC(=O)CCn1ccc(=O)c2cc(F)ccc21`, the INHIBITION was found to be 6.34%. In the case of `CN(C)c1cc(CNC(=O)Nc2ccc(C#N)cc2)ccn1` it was 22.1%. Then `Cc1ccc(-c2cn[nH]c2C2CCCN(c3cnccn3)C2)cc1` (stereo not drawn), with 53.7%; and `O=C(c1cnccn1)N1CCN(Cc2cscn2)CC1`, with 25.85%.

Turning to `CN(CCc1ccccn1)C(=O)C(c1cccnc1)N1CCOCC1` (stereo not drawn), the INHIBITION was determined as -29.2%. In the case of `O=C(NCc1ccccc1F)N1CCCCC1C1OCCO1` (stereo not drawn) it was -6.88%; in that of `Cc1ccc(N2CCN(C(=O)COc3ncccn3)CC2)nn1`, -38.7%; in that of `O=C(CCNC(=O)c1ccoc1)Nc1cc(F)cc(F)c1`, 54.5%. With `CC(O)c1cn(Cc2ccc(Cl)cc2Cl)nn1` (stereo not drawn), the INHIBITION is on record as 7.92%. In the case of `CN(C)CCNC(=O)CCC1CCN(C(=O)c2ccc(O)cn2)CC1` it was 26.8%; in that of `Nc1cc(N2CCCC(COc3ccc(F)cc3)C2)nc(N)n1` (stereo not drawn), 79.5%. In the case of `O=S(=O)(c1cn[nH]c1)N1CCC(O)(CN2CCC(F)(F)CC2)C1` (stereo not drawn) it was -5.452%. As for `Cc1cccc2nc(CN3CCCC3Cn3cccn3)cn12` (stereo not drawn), the INHIBITION is 19.4%. In the case of `Cc1nccn1C1CCCN(C(=O)C2=NN(C)C(=O)CC2)C1` (stereo not drawn) it was 51.6%; in that of `Cc1cc(N2CCN3CCCCC3C2)n2nc(C)c(C)c2n1` (stereo not drawn), 16.8%. Then `COc1cccc(-c2nc(C)c(C(=O)N[C@@H](CC(C)C)C(=O)O)s2)c1`, with -95.4%; and `CC(C)C(=O)NC1COC2(CCN(Cc3cccnc3)CC2)C1` (stereo not drawn), with 16.1%. For the compound `COCC(=O)Nc1cnc(N2CCOCC2)nc1`, the INHIBITION is 26.9%. For the compound `Cn1nnc(NCc2ccc(-c3ccc(Br)cc3)o2)n1`, the INHIBITION came to 0.868%. In the case of `CN(C)c1ccc(-c2cccc(-c3ccn(CCCO)n3)c2)nn1` it was -121%. For the compound `CCOCCc1nc(CCc2ccccc2)n[nH]1`, the INHIBITION was 26.7%.

Turning to `O=C(CCNc1ncccn1)N1CCCN(c2nccs2)CC1`, the INHIBITION is recorded as 33.7%. Then `COc1ccc(N)c(N2CCN(C(C)=O)CC2)n1`, with 42.3%; and `COc1ccc(F)cc1S(=O)(=O)NCC(O)c1sccc1C` (stereo not drawn), with 16.9%. As for `CC(=O)N1CCN(c2cncc(C3CCNCC3)n2)CC1`, the INHIBITION is reported as 16.5%.

Turning to `COCCOc1ccccc1CNCC1COC2(CCCC2)O1` (stereo not drawn), the INHIBITION is listed as 81.5%. Consider `CCC(C)N(Cc1cccnc1)Cc1ccccc1Cn1cccn1` (stereo not drawn), for which the INHIBITION is reported as 31.3%. In the case of `Cc1n[nH]c2ncc(CNC3CCN(Cc4ccccn4)CC3)cc12` it was -20.6%. As for `COc1ccc(CN2C[C@H]3CC[C@@H](C2)N(S(=O)(=O)C2CC2)C3)cc1`, the INHIBITION was 4.52%. For the compound `CN(C)CCO[C@H]1CN(C(=O)c2ccc3c(c2)OCO3)[C@@H]2COC[C@H]12`, the INHIBITION was determined as -20.8%.

Regarding `CCOc1ccccc1-c1cc(N)[nH]n1`, the INHIBITION was 16.2%.

With `COCCNCC1(O)CCCN(Cc2ccc(F)c(F)c2)C1=O` (stereo not drawn), the INHIBITION was determined as 6.65%. In the case of `O=C1CSC(c2ccc(O)c(Cl)c2)c2c(n(C3CCOCC3)[nH]c2=O)N1` (stereo not drawn) it was 15%. Then `CCC1CNCc2cc3c(C)ccc(C)c3nc2O1` (stereo not drawn), with 21.7%.

Consider `Cn1cc(C(=O)N2CCCC(Cc3cccc4ncccc34)C2)cn1` (stereo not drawn), for which the INHIBITION came to 85.7%.
